Structures are written as SMILES. The whole screen tested about 2,300 compounds, of which about 790 (34%) were called active. How the calls were made is not given here. Some of the results follow. Results with a measured potency or affinity are listed apart.

This test in a line: THP-1 cell cytotoxicity, dose response, cytotoxicity control for non-replicating M. tuberculosis project (AID 489025). Conditions: THP-1 cell viability; series mostly up to 40 µM.
For `O=C(N/N=C/c1ccc(Br)s1)c1cccnc1`, the outcome was inactive. The result for `CC(C)(C)OC(=O)N/N=C\c1ccc([N+](=O)[O-])s1` reads “inactive”; that for `COc1cc(/C=C2/C(=O)NN(c3cccc(F)c3)C2=O)ccc1OC(=O)c1ccco1`, “inactive”. The result for `CCOc1ccc(Nc2ccc([N+](=O)[O-])c3nonc23)cc1` reads “inactive”; that for `CS/C(Nc1cc(Cl)ccc1Cl)=C(/C#N)C(=O)c1ccco1`, “inactive”; that for `Cc1ccc(NC(=O)C(=O)NNC(=O)c2ccccc2C)cc1Cl`, “inactive”. The result for `CCOC(=O)N1CCN(c2cc(C)c([N+](=O)[O-])cc2F)CC1` reads “inactive”. Turning to `Cc1ccc(CN2CC(C(=O)OCc3ccccc3Cl)CC2=O)cc1` (stereo unspecified), the molecule was called inactive.

For the molecule `Cc1cccc(C)c1NC(=O)c1sc(N)nc1-c1ccccc1`, the result was inactive. The result for `Cc1ccc2cc(/C=N/NC(=O)[C@H](C)NC(=O)OC(C)(C)C)c(Cl)nc2c1` reads “inactive”.

As for `Cc1ccc(NC(=O)c2noc(C(C)C)c2[N+](=O)[O-])cc1`, the outcome was inactive. As for `O=C(N/N=C/c1cccc(F)c1)c1c(O)c2ccccc2[nH]c1=O`, the entry is “inactive”. The result for `CC(=O)Oc1ccc(/C=C2\N=C(C3CCCCC3)OC2=O)cc1` reads “inactive”. Regarding `COc1cc(N=c2ssnc2Cl)cc(OC)c1OC`, the call was inactive. As for `CCn1ccc(C(=O)Nc2cccc(Cl)c2)n1`, the entry is “inactive”; as for `O=C(CCSc1nnc(-c2ccncc2)o1)Nc1cccc(Cl)c1`, “inactive”. On to `CCN1CCN(Cc2cc(C(C)(C)C)c(O)c(C(C)(C)C)c2)CC1`, for which the outcome was inactive. As for `CCCCOC(=O)Cn1c(-c2ccccc2)nc2ccccc2c1=O`, the entry is “inactive”; as for `CC(=O)Nc1cccc(-c2nc3ccccc3c(=O)o2)c1`, “inactive”; as for `O=C(Nc1ccccn1)c1ccc(C(=O)c2ccccc2)cc1`, “inactive”.

Turning to `O=C(Nc1cccnc1)c1ccc(-c2ccc(Cl)cc2)o1`, the result was inactive. For `CCCOC(=O)c1ccc(NC(=O)c2ccc(Br)o2)cc1`, the result was inactive. As for `CC(C)(C)c1ccc(OCCC(=O)OCC(=O)NC2CC2)cc1`, the entry is “inactive”; as for `O=C(NC1CCOc2ccccc21)c1ccc(Cl)nc1` (stereo unspecified), “inactive”.

Take `Cc1ccccc1-n1nnc2c(=O)oc3ccccc3c21`: the molecule was called inactive.

For the molecule `NC(=O)C1CCN(C2CC(=O)NC2=O)CC1` (stereo unspecified), the call was inactive. The result for `O=C(c1cc2ccccc2o1)c1nc2c(n1O)CCCCC2` reads “inactive”; that for `O=C(Nc1ncc(Cc2ccccc2)s1)C1=NCCN1`, “inactive”; that for `CCOC(=O)Cc1ccc(NCc2ccc(Cl)cc2)cc1`, “inactive”. As for `CCOC(=O)Cc1cc(=O)n2[nH]cc(-c3ccc(Cl)cc3)c2n1`, the entry is “inactive”; as for `CCOC(=O)C1(O)CC(C)=NN1C(=O)c1cccc(Br)c1` (stereo unspecified), “inactive”. The result for `CCOC(=O)c1c(C)nc2c3ccccc3ccn12` reads “inactive”.

With `O=C1CC(N2CCN(c3ccccc3)CC2)C(=O)N1CCc1ccccc1` (stereo unspecified), the result was inactive. As for `CCOc1ccc(NC(=O)COC(=O)C2(C)CC2(Cl)Cl)c([N+](=O)[O-])c1` (stereo unspecified), the entry is “inactive”; as for `Cc1ccc(Sc2ncccc2N)cc1`, “inactive”.

In the case of `Cc1ccc2oc(=O)c3cc(C(=O)NCCCN4CCCCCC4)sc3c2c1`, the molecule was called inactive. For `O=C(NCCCN1CCOCC1)c1ccc(CSc2ccc(Cl)cc2)cc1`, the outcome was inactive.

For `CC(=O)N1CCC(=NNC(=O)c2cccs2)CC1`, the result was inactive. Consider `Cc1cccc(CSc2nnc(-c3ccco3)o2)c1`, for which the result was inactive.

On to `C#CCSc1nnc(-c2ccc([N+](=O)[O-])cc2)o1`, for which the call was inactive. As for `C#CCSc1nnc(-c2ccc(O)cc2)o1`, the entry is “inactive”; as for `CCOc1ccc(CC(=O)N2N=C(C)CC2(O)C(F)(F)F)cc1` (stereo unspecified), “inactive”. The result for `O=C(CNC1CCCC1)Nc1ccc(N2CCCCCC2)cc1` reads “inactive”; that for `COc1cc(N=c2ssnc2Cl)cc(OC)c1`, “inactive”; that for `N#Cc1ccc(N=c2ssnc2Cl)cc1`, “inactive”. `CC(=O)Nc1ccc(NC(=O)[C@@H]2CCCC[C@@H]2C(=O)O)cc1`: the molecule was called inactive. For the molecule `CC(C)N=C1SC(CC(=O)Nc2ccccc2)C(=O)N1C(C)C` (stereo unspecified), the call was inactive. Take `CC(C)(C)c1ccc(C(=O)N2CCCC2)s1`: the outcome was inactive.

Turning to `CC1(C)OC(c2ccccc2)=C/C(=C\C=N\NC(=O)c2ccncc2)O1`, the outcome was inactive. The result for `Cc1ccc(NC(=O)CCSc2nnc(-c3ccco3)o2)cc1` reads “inactive”; that for `O=C1/C(=C/c2ccco2)CCC1C1CCCC1` (stereo unspecified), “inactive”; that for `COc1ccc(CC(=O)Nc2nccs2)cc1OC`, “inactive”. As for `O=C(Oc1ccc(/C=N/O)cc1)c1ccccc1Cl`, the entry is “inactive”; as for `N/C(=N\OC(=O)c1cccc2ccccc12)c1cccnc1`, “inactive”; as for `Cc1ccc(-c2nnc(Cc3ccc([N+](=O)[O-])cc3)o2)cc1`, “inactive”. As for `N/N=C(/Cc1nc2ccccc2[nH]1)c1ccc([N+](=O)[O-])cc1`, the molecule was classed as inactive.

As to `O=[N+]([O-])c1ccc2nc(SCc3cn4ccccc4n3)[nH]c2c1`, the molecule was called inactive.

Take `O=C(Nc1nc2ccccc2[nH]1)c1cccc([N+](=O)[O-])c1`: the call was inactive. As for `Cc1ccc2cc3c(nc2c1)OCC3`, the entry is “inactive”; as for `Fc1ccc(N2CCN(Cc3nnc(-c4ccccc4)o3)CC2)cc1`, “inactive”; as for `O=C1CCCCC1Sc1nnc(-c2ccc3c(c2)OCO3)o1` (stereo unspecified), “inactive”. `O=C(COC(=O)c1ccccc1Cl)NCCC1=CCCCC1`: the result was inactive. The result for `Cc1ccc2c(C)ccc(O)c2n1` reads “inactive”. For the molecule `CN1C(=O)CC(N2CCC(c3nc4ccccc4s3)CC2)C1=O` (stereo unspecified), the call was inactive. Consider `FC(F)(F)c1ccc(NCCc2ccccc2)nc1`, for which the molecule was called inactive. The result for `CN(C)/C=C1/C(=O)N(c2ccc([N+](=O)[O-])cc2)N=C1c1ccccc1` reads “inactive”; that for `Cc1cc(C)n2nc(N)c(N=Nc3ccccc3)c2n1`, “inactive”; that for `S=C1CN=C(c2ccccc2)c2cc(Cl)ccc2N1`, “inactive”. Regarding `CC(C)c1ccc(N2C(=O)CC(Sc3ncn[nH]3)C2=O)cc1` (stereo unspecified), the molecule was called inactive.

In the case of `CCOC(=O)COn1c2c(c3c4no[n+]([O-])c4ccc31)CCCC2`, the call was inactive. With `CN(C)CCNc1c2c(c(C#N)c3nc4ccccc4n13)CCCC2`, the call was inactive. Consider `CC1=NN(c2ccccc2)C(=O)C1C(=O)c1ccccc1` (stereo unspecified), for which the result was inactive. In the case of `Oc1ccccc1CN1CCCC(N2CCN(c3cccc(C(F)(F)F)c3)CC2)C1` (stereo unspecified), the result was inactive. As for `N=C1/C(=C/c2ccc(OC(=O)c3ccco3)cc2)C(=O)N=C2SC=CN12`, the entry is “inactive”.

Regarding `CCc1ccc(C2=C/C(=C/c3cccnc3)C(=O)O2)cc1`, the outcome was inactive. The result for `Cc1ccc(OCC(=O)OCc2c(C)noc2C)cc1C` reads “inactive”; that for `CCOc1ccc(NC(=O)COc2ccc3c(c2)OCO3)cc1`, “inactive”.

As for `O=C(COC(=O)c1ccccc1Br)Nc1ccccc1F`, the call was inactive. As to `O=C(CCNc1ccc(Cl)cc1)c1cccs1`, the result was inactive. The result for `Cc1cc(NC(=O)c2cc([N+](=O)[O-])cc([N+](=O)[O-])c2)no1` reads “inactive”. As for `Cc1occc1-c1nnc(-c2cc([N+](=O)[O-])cc([N+](=O)[O-])c2)o1`, the entry is “inactive”; as for `CCOC(=O)c1ccc(N=C(CC)c2c(O)n(C)c(=O)n(C)c2=O)cc1`, “inactive”. As for `O=C1OC(/C(=C\Nc2cc(Cl)ccc2O)[N+](=O)[O-])c2ccccc21` (stereo unspecified), the entry is “inactive”; as for `COc1cccc2cc(-c3nc4ccccc4o3)c(=O)oc12`, “inactive”; as for `CS(=O)(=O)Cc1nc2ccccc2oc1=O`, “inactive”. As for `O=C(OCC(=O)N1CCCC1)c1cc(Br)ccc1Cl`, the molecule was called inactive. As for `CC12CC3CC(C)(C1)CC(C(=O)N1CCCC1)(C3)C2`, the entry is “inactive”.

Regarding `OC(COc1ccccc1Cl)CN1CCN(CC(O)COc2ccccc2Cl)CC1` (stereo unspecified), the result was inactive. The result for `OC(COc1ccc2ccccc2c1Br)Cn1ccnc1` (stereo unspecified) reads “inactive”; that for `CCOc1ccc(Cn2c(=O)oc3ccccc32)cc1`, “inactive”; that for `CCOC(=O)COc1ccc2c(c1)c(C(C)=O)c(C)n2Cc1ccccc1`, “inactive”. As for `O=C(COc1ccccc1)NCCSCc1ccc(Cl)cc1`, the entry is “inactive”; as for `O=C(OCC#CCSc1nnc(-c2ccncc2)o1)c1cccs1`, “inactive”; as for `COc1ccc(COc2cccc(C=O)c2)cc1`, “inactive”. The result for `CCCCn1c(=O)c(C(=O)Nc2nnc(C(C)C)s2)c(O)c2ccccc21` reads “inactive”; that for `CCOC(=O)Cc1csc(NC(=O)COc2ccc3c(c2)CCC3)n1`, “inactive”; that for `CCCNC(=O)N1CCC(c2ccc3c(c2)OCO3)CC1`, “inactive”. Regarding `CCOC(=O)C1CCCc2c1[nH]c1c(C(N)=O)cccc21` (stereo unspecified), the molecule was classed as inactive. As for `O=C(OCC#CCSc1nc2ccccc2o1)c1ccco1`, the entry is “inactive”; as for `C/C(=N\O)c1cc(Cl)ccc1O`, “inactive”; as for `O=C(COC(=O)c1cc(Cl)ccc1O)c1ccc2c(c1)OCO2`, “inactive”. The result for `CCOC(=O)COc1ccc2c(=O)cc(-c3ccccc3)oc2c1` reads “inactive”; that for `CN(C)c1ccc(/C=C2\N=C(C(C)(C)C)OC2=O)cc1`, “inactive”; that for `O=C(OCc1cccc([N+](=O)[O-])c1)c1ccc2ccccc2n1`, “inactive”. Regarding `O=c1c2c([N+](=O)[O-])cc([N+](=O)[O-])cc2nc2ccccn12`, the outcome was inactive. The result for `CSc1ccc(CNc2ncc(-c3cccc([N+](=O)[O-])c3)n2C)cc1` reads “inactive”; that for `N[C@@H](Cc1ccccc1)c1nnc(SC/C=C/c2ccccc2)o1`, “inactive”; that for `O=C(Nc1nnc(-c2ccc3c(c2)CCCC3)o1)c1c(F)cccc1F`, “inactive”. As for `O=C(COc1ccccc1)Nc1nnc(-c2ccc3c(c2)CCCC3)o1`, the entry is “inactive”; as for `CCOc1ccc(C(=O)Nc2nnc(C3=COCCO3)o2)cc1`, “inactive”. As for `CCOc1ccccc1C(=O)OCC(=O)Nc1nnc(-c2ccccc2)o1`, the entry is “inactive”; as for `CCOc1ccc(-c2nnc(NC(=O)CCCOc3cccc(C)c3)o2)cc1`, “inactive”; as for `Cc1cccc(C(=O)Nc2nnc(-c3cccnc3)o2)c1`, “inactive”. Consider `COc1ccc(C(=O)COC(=O)c2ccccc2O)c(OC)c1`, for which the outcome was inactive. As for `O=Cc1ccc(OC2OCCOC2Oc2ccc(C=O)cc2)cc1` (stereo unspecified), the molecule was called inactive. The result for `O=C(CCN1CCN(C/C=C/c2ccccc2)CC1)Nc1ccc(Cl)cc1` reads “inactive”; that for `COc1ccccc1C(=O)OCC(=O)Nc1ccc(Cl)cn1`, “inactive”; that for `C=CCOC(=O)c1ccc(-n2cnc(C)n2)nc1`, “inactive”. Consider `NC(=O)CN1CCN(C2CC(=O)N(CCc3ccccc3)C2=O)CC1` (stereo unspecified), for which the molecule was classed as inactive.

Turning to `COc1cccc(C(=O)OCC(=O)Nc2nnc(-c3ccccc3)o2)c1`, the molecule was classed as inactive.

Take `O=C(Nc1nnc(-c2ccc(Cl)cc2)o1)C1=COCCO1`: the molecule was called inactive.
